HCV inh: HCV inhibition | Huh7.5.1 HCVcc-Cre infection, luciferase reporter, 44 h | Potency, µM (titrated, usually from 41.8 µM), inactives show at the top dose activity change, negative = inhibition, most hits filed as inhibitors | actives 3.4% (n = 340,000); active = well fitted inhibition curve with a large enough effect; inconclusive = small, poorly fitted or top-dose-only effect, or another doubt; inactive = no such curve, though single readings can be large or run the other way; note: potency is the fitted concentration of half-maximal effect
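1,000 cells/well; 4 h culture; + compound; + HCVcc-Cre (~0.5 moi); 44 h; luciferase substrate, RT 15 min; read 15 sec.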
HCMV inh: human cytomegalovirus inhibition; actives 4.5% (n = 410,000); activity change, negative = inhibition, % at 57.5 µM; HFF cells, HCMV-luciferase reporter, 72 h; active compounds read low; in the data active = activity change below about -60%; inconclusive = no clear call, values can overlap the other calls; inactive = above about -39%
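Screen run at 2 compound doses on HFFs infected with reporter HCMV, MOI 1 PFU/cell. Luciferase activity from cell lysates at 72 h post infection gave inhibition relative to buffer-only and Salinomycin wells.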
Lassa entry inh: inhibitors of Lassa virus binding or cell entry; Lassa virus pseudotype entry inhibition, cell reporter; Potency, µM (series often up to 37.9 µM), without a hit: at the top dose activity change, negative = inhibition, most hits filed as inhibitors; actives 1.2% (n = 300,000); calls by dose curve; tested in HEK293 cells; note: potency is the fitted concentration of half-maximal effect; nearly all actives have a fitted effect of over 50% in size
Marburg entry inh: Marburg virus entry inhibition. Marburg virus pseudotyped entry inhibition, cell reporter. actives 1.8% (n = 300,000). Potency, µM (top dose mostly 37.8 µM), for inactives: at the top dose activity change, negative = inhibition, hits mostly inhibitors. AID 540276; calls by dose curve; tested in HEK293 cells; note: potency is the fitted concentration of half-maximal effect
FMDV inh: blocks foot and mouth disease virus. FMDV antiviral cell-based qHTS. Potency, µM (doses to about 57.9 µM), without a hit: at the top dose activity change, negative = inhibition, hits mostly inhibitors. actives 1.2% (n = 410,000); calls by dose curve; tested in HEK293T cells; note: read-out not given here; potency is the fitted concentration of half-maximal effect; nearly all actives have a fitted effect of over 45% in size
* hit, by the source's call; ? = inconclusive; nt = no result shown; ! = not confirmed by another sample; [ ] = another dose, or the depositor's remark. Rows were chosen to be rich in hits. Some 7.9% of all compounds tested hit in one or more screens of this group. % is set by controls: 0 for no effect and ±100 for the full control effect.

SMILES	HCV inh	HCMV inh	Lassa entry inh	Marburg entry inh	FMDV inh
Cc1n[nH]c(=O)c2c(NC(=O)CSc3nnnn3-c3ccc(O)cc3)oc(C)c12	7.3%	-67.1*	15.6%	?	-6.7%
Nc1nc2ccccc2n1/N=C/c1ccc([N+](=O)[O-])s1	3.55µM*	?	?	?	-1.0%
CCn1c(CC2C(=O)N(C)c3ccc(Br)cc32)nc2ccccc2c1=O (stereo not drawn)	nt	58.4	-16.6%[46.1 µM]	19.5%[46.1 µM]	-14.6%
COCCCNC(=O)c1ccc(S(=O)(=O)c2ccc(Cl)cc2)c(NC(C)=O)c1	2.9%	-18.3	nt	nt	-11.4%
CC1=CC[C@@H](COc2ccccc2)O[C@@]2(C1)C(=O)N(Cc1ccccc1C(F)(F)F)c1ccccc12	nt	nt	nt	1.2%[14.2 µM]	nt
COc1ccc(NC(=O)C2CCCN(C(=O)Nc3ccc(F)cc3)C2)cc1OC (stereo not drawn)	-9.0%	-12.1	16.4%[46.1 µM]	6.2%[46.1 µM]	59.2%
O=C(NNC(=O)c1ccccc1OCc1ccccc1)c1ccccc1F	-25.9%	132.3	-5.5%[46.1 µM]	-18.2%[46.1 µM]	16.4%
Cc1ccc(OCC(=O)Nc2cccc(S(=O)(=O)N3CCCC3)c2)cc1C	nt	0.2	nt	nt	8.7%
CC(=O)Nc1ccc2nc(NS(=O)(=O)c3ccc(C)cc3)sc2c1	-3.1%	?	21.4%	?	87.6%
O=C(Nc1ccc(Oc2ccsc2C(=O)O)cc1)c1ccccc1F	17.2%	-32.2	nt	nt	46.2%
O=C(N/N=C/c1ccccn1)c1c[nH]c2ccccc12	-2.1%	63.4	?	?	40.2%
O=C(NC(=S)Nc1ccccc1N1CCOCC1)c1ccc(Br)cc1	?	-65.6*	nt	nt	0.3%
O=C(N/N=C/c1ccc([N+](=O)[O-])o1)c1cc(-c2ccncc2)nc2ccccc12	10µM*	-66.7*	?	?	-7.5%
COc1ccc(OC)c([C@@H]2C(C#N)=C(N)Oc3cc(C)n(Cc4ccccn4)c(=O)c32)c1	nt	nt	nt	-1.3%	nt
Cc1cnc(-n2ncc(C(=O)NCCN3CCOCC3)c2C(C)C)nc1-c1ccc(F)cc1	nt	nt	nt	nt	8.6%
Cc1noc(C)c1CSc1nnc2cc(C)c3ccccc3n12	13.0%	nt	-3.6%	0.5%	-18.7%
COc1ccc(NC(=O)c2cnc(N3CCCCC3)c3ccccc23)cc1Cl	nt	-22.2	-25.9%[46.1 µM]	nt	?
Cc1cc(C(=O)N/N=C2\CC(=O)CC(C)(C)C2)c(C)n1-c1ccccc1	-19.5%	?	19.7%	2.91µM*	0.0%
CCCCNc1nc2ccccc2c2nc(-c3ccccc3)nn12	nt	-17.2	nt	?	-8.8%
O=C(c1cccc(COc2cccc3ccccc23)c1)N1CCCC1	?	-4.7	8.2µM*	?	14.0%
Cc1ccccc1OCC(=O)N/N=C/c1ccc([N+](=O)[O-])o1	?	-86.2*	nt	-2.8%	?
Cc1ccccc1-c1ccc2ncnc(-n3ccnc3)c2c1	nt	nt	nt	nt	39.8µM*
CC(C)=CCCC(C)=CCON=C1C[C@@H](O)[C@@H](O)[C@@H]2[C@H]3C(=O)N(C[C@@H]4CCCO4)C(=O)[C@@H]3CC[C@@H]12	nt	nt	nt	-5.0%[14.2 µM]	nt
COc1ccc([C@H](CC(=O)N2CCOCC2)C(C)C)cc1	nt	nt	nt	-0.8%	nt
CS(=O)(=O)Nc1cccc(-c2nc(NCc3cccnc3)c3ccccc3n2)c1	nt	nt	nt	nt	-1.0%
SMILES	HCV inh	HCMV inh	Lassa entry inh	Marburg entry inh	FMDV inh
O=C(COc1ccccc1F)N1N=C(c2cccs2)CC1c1ccco1 (stereo not drawn)	-10.1%	-24.1	-19.5%	?	5.4%
Cc1ccc(S(=O)(=O)c2nnn3c2nc(NC(C)c2ccccc2)c2sccc23)cc1 (stereo not drawn)	nt	-70.8*	-6.3%[46.1 µM]	nt	-29.6%
O=[N+]([O-])c1ccc(N2CCN(S(=O)(=O)Cc3ccccc3)CC2)cc1N1CCOCC1	-7.2%	1.2	12.6µM*	?	?
CC1=C(CC(=O)c2ccc(Cl)cc2)C(=O)c2ccccc2C1=O	4.47µM*	-22.0	-26.8%	5.5%	3.9%
CC1CCCCc2cc(O)ccc2OC(=O)CC1 (stereo not drawn)	nt	-10.6	nt	nt	nt
O=C(CNC(=S)N(Cc1ccc(F)cc1)C1CCCCC1)NCC1CCCO1 (stereo not drawn)	10.8%	-9.4	-4.9%	3.3%[46.1 µM]	3.7%
COc1cc(-c2nnc(CSc3nnc(Nc4ccc(Oc5ccccc5)cc4)s3)o2)cc(OC)c1OC	5.62µM*	?	?	?	-11.2%
COc1ccc2cc3[n+](cc2c1OC)CCc1cc2c(cc1-3)OCO2	?	-95.6*	?	?	?
O=C(NCCc1ccc(Cl)cc1)c1ccc(CS(=O)Cc2ccccc2Cl)o1 (stereo not drawn)	?	-65.9*!	?	nt	?
Cc1ccc(S(=O)(=O)NCCSc2nnnn2-c2ccccc2)cc1	-22.3%	-31.8	-17.5%[46.1 µM]	-14.3%[46.1 µM]	15.0%
CCN(CC)S(=O)(=O)c1cc(NC(=O)Cc2ccc(S(=O)(=O)N3CCOCC3)s2)ccc1Cl	10µM*	-99.4*	nt	nt	31.6µM*
CN(C)c1ccc(NC(=O)Cn2c(SCc3ccc(F)cc3)nc3cccnc32)cc1	nt	4.7	?	nt	21.6%
OC(c1ccccc1)c1nc(-c2ccc3c(c2)OCO3)cs1 (stereo not drawn)	nt	57.7	nt	nt	21.3%
COc1cc2cc(-c3ccc(OC)c(OC)c3C)nc(N)c2cc1OC	17.8µM*	-92.0*	?	?	-9.7%
CCN(CC)S(=O)(=O)c1ccc2[nH]cc(C(=O)NCCC3=CCCCC3)c(=O)c2c1	11.2µM*	-83.1*	1.26µM*	11.2µM*	14.1µM*
COc1ccccc1/C=C/c1nc2ccccc2c(=O)o1	16.6%	21.8	nt	nt	51.1%
CNC(=S)N1N=C(c2ccc(C)cc2)CC1c1ccc(Cl)cc1 (stereo not drawn)	?	-6.0	9.2µM*	?	-22.2%
CC1CCC/C=C/C2CC(O)CC2C(O)/C=C/C(=O)O1 (stereo not drawn)	0.708µM*	-99.7*	?	0.398µM*	-23.6%
CCOc1cc(CNCCO)cc(Br)c1OCc1ccc(Cl)cc1	12.6µM*	-98.5*	?	?	?
CC(C)CO/N=C1\C[C@@H](O)[C@@H](O)[C@@H]2[C@@H]3C(=O)N(C[C@@H]4CCCO4)C(=O)[C@@H]3CC[C@H]12	nt	nt	nt	10.4%[14.2 µM]	nt
CC1(C(=O)Nc2cccnc2)Cc2c(-c3cccc(C(F)(F)F)c3)ccnc2O1 (stereo not drawn)	nt	2.6	nt	nt	-6.7%
Nc1nc2ccccc2n1/N=C/c1cccnc1	31.3%	21.3	?	-0.2%	13.0%
O=C(Nc1ccccc1)ON=C1CCCC1	12.1%	25.2	-2.9%	-21.8%	10.6%
CC#CCN1c2ccccc2[C@]23C[C@@H](C(=O)OC)N(C(=O)C4CCC4)C2=NC(C(=O)OC)=C(C(=O)OC)[C@H]13	1.8%[8.37 µM]	-74.8*	nt	nt	-25.6%
COc1cc2c(cc1OC)[C@@H](NC(=O)COc1ccccc1)[C@H](OCc1ccccc1)C2	?	-14.9	nt	nt	-16.1%
COc1ccc(C)cc1NC(=O)NNC(=O)c1ccoc1C	18.4%	31.8	1.0%	5.8%	0.0%
O=C(NNc1ccccc1)c1ccc(Cl)c(Cl)c1	?	-77.4*	?	7.08µM*	18.4%

Assay outcomes (PubChem)
